Data taken from PubChem BioAssay (NCATS).
Results filed as inconclusive are left out. The source made the active and inactive calls. The call rests on the fitted dose curve; in most records, active means well fitted inhibition curve with a large enough effect; inconclusive means small, poorly fitted or top-dose-only effect; inactive means flat fitted curve, though single readings scatter.

Tests used:
Experiment in all cases: qHTS profiling for inhibitors of Plasmodium falciparum proliferation (AID 504749); further: nearly all actives have a fitted effect of over 60% in size
Conditions in all cases: P. falciparum in erythrocytes, SYBR Green DNA, 72 h; series mostly up to 12.8 µM
CP268 = tested on: CP268
In short: (§1)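 Readout was DNA-dye fluorescence from lysed cultures, ex 485/em 535 nm. Parasitized red cells had grown 72 h with compound; data scaled between 0.29 uM artemisinin and DMSO wells and corrected using vehicle-only plates.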

Dd2 = tested on: Dd2
In short: as §1

JCK = tested on: JCK
In short: as §1

N140 = tested on: N140
In short: as §1

PC26 = tested on: PC26
In short: as §1

SC27B = tested on: SC27B
In short: as §1

AA1029 = tested on: AA1029
In short: as §1

AS120 = tested on: AS120
In short: as §1

CP191 = tested on: CP191
In short: as §1

CP247 = tested on: CP247
In short: as §1

CP252 = tested on: CP252
In short: as §1

CP256 = tested on: CP256
In short: as §1

CP265 = tested on: CP265
In short: as §1

ECU = tested on: ECU
In short: as §1

PC15 = tested on: PC15
In short: as §1

CP192 = tested on: CP192
In short: as §1

CP291 = tested on: CP291
In short: as §1

CP297 = tested on: CP297
In short: as §1

CP185 = tested on: CP185
In short: as §1

CP211 = tested on: CP211
In short: as §1

Measured: Potency
Potency means the concentration at half of the fitted maximal effect.

O=C(O)[C@@H]1[C@@H]2C[C@H]3c4[nH]c5ccccc5c4CCN3C[C@@H]2CC[C@@H]1O
inactive: CP268 | Dd2 | JCK | N140 | PC26 | SC27B

CC1(C)O[C@H]2C[C@@H]3[C@H]4CCC5=CC(=O)CC[C@@]5(C)[C@]4(F)[C@@H](O)C[C@@]3(C)[C@@]2(C(=O)CCl)O1
active: AA1029 2.82 µM | AS120 3.98 µM | CP191 3.16 µM | CP247 3.98 µM | CP252 3.55 µM | CP256 3.55 µM | CP265 3.98 µM | N140 2.51 µM | PC15 3.55 µM | PC26 6.42 µM
inactive: ECU

C=Cc1c(C)c2cc3nc(cc4[nH]c(cc5nc(cc1[nH]2)C(C)=C5CCC(=O)O)c(CCC(=O)OC)c4C)[C@@]1(C)C3=CC=C(C(=O)OC)[C@H]1C(=O)OC (tested in a mixture with another compound)
inactive: CP192 | CP291 | CP297 | PC26
active: AA1029 5.01 µM | AS120 5.62 µM | CP191 11.2 µM | CP247 10 µM | CP265 10 µM | Dd2 2.24 µM | ECU 3.98 µM | N140 7.08 µM | PC15 5.01 µM | SC27B 5.62 µM

CO[C@]1(NC(=O)[C@H](C(=O)O)c2ccc(O)cc2)C(=O)N2C(C(=O)O)=C(CSc3nnnn3C)CO[C@H]21
inactive: all assays above

CCN(CC)[C@@H](C)CN1c2ccccc2Sc2ccccc21
active: Dd2 1.26 µM
inactive: CP185 | CP192 | CP211 | CP256 | CP297 | JCK | PC15

CC=C(/C(=C/C)c1ccc(O)cc1)c1ccc(O)cc1
inactive: all assays above

CO[C@]1(NC(=O)C2SC(=C(C(N)=O)C(=O)O)S2)C(=O)N2C(C(=O)O)=C(CSc3nnnn3C)CS[C@H]21 (some centres undefined)
inactive: all assays above

O=C(OC[C@@H](O)CO)c1ccccc1Nc1ccnc2cc(Cl)ccc12
not listed: CP256
inactive: all other assays above

O=C(Nc1ccccc1)OC[C@H](CN1CCCCC1)OC(=O)Nc1ccccc1
inactive: all assays above

C[C@@H](C(=O)O)c1ccc(C(=O)c2ccccc2)s1
inactive: all assays above

CN1CCC[C@@H](CC2c3ccccc3Sc3ccccc32)C1
inactive: CP185 | CP191 | CP192 | CP211 | CP247 | CP252 | CP256 | CP297 | ECU | SC27B

CCC(=O)[C@@]1(C)[C@H](C)C[C@@H]2[C@@H]3CCC4=CC(=O)C=C[C@@]4(C)[C@H]3[C@H](O)C[C@]21C
not listed: N140
inactive: all other assays above

COc1ccc([C@@H]2CC(=O)c3c(O)cc(O[C@H]4O[C@@H](CO[C@H]5O[C@@H](C)[C@@H](O)[C@@H](O)[C@@H]5O)[C@@H](O)[C@@H](O)[C@@H]4O)cc3O2)cc1O
not listed: CP192
inactive: all other assays above

COC(=O)C1=C(C)NC(C)=C(C(=O)OC(C)C)[C@H]1c1cccc2nonc12
active: N140 3.16 µM
inactive: CP185 | CP192 | CP256 | CP265 | Dd2 | JCK | PC15

C[C@H](CCC(=O)O)[C@H]1CC[C@@H]2[C@@H]3[C@@H](O)C[C@H]4C[C@@H](O)CC[C@@]4(C)[C@H]3CC[C@@]21C
not listed: SC27B | CP265
inactive: all other assays above

NC[C@@H]1O[C@H](O[C@H]2[C@H](O)[C@H](O[C@@H]3O[C@H](CO)[C@@H](O)[C@H](N)[C@@H]3O)[C@@H](N)C[C@H]2N)[C@@H](O)[C@H](O)[C@@H]1O
inactive: all assays above

CCCCC[C@H](O)/C=C\[C@@H]1[C@H](O)CC(=O)[C@@H]1CCCCCCC(=O)O
not listed: CP268
inactive: all other assays above

CC(C)(C)NC[C@H](O)COc1cccc2c1C[C@@H](O)[C@@H](O)C2
inactive: all assays above

COC(=O)[C@@H]1[C@@H]2C[C@H]3c4[nH]c5cc(OC)ccc5c4CCN3C[C@@H]2C[C@H](OC(=O)/C=C\c2cc(OC)c(OC)c(OC)c2)[C@H]1OC
active: AA1029 3.16 µM | AS120 3.55 µM | N140 3.55 µM | PC26 6.42 µM
inactive: CP185

COc1cc(N[C@@H](C)CCCN)c2ncccc2c1
active: AA1029 2.51 µM | AS120 0.794 µM | CP185 2 µM | CP191 1 µM | CP192 2.56 µM | CP211 2.28 µM | CP247 3.55 µM | CP252 1.26 µM | CP256 1.26 µM | CP265 2 µM | CP268 1.61 µM | CP291 1.81 µM | CP297 3.61 µM | Dd2 1.41 µM | ECU 1 µM | JCK 3.98 µM | N140 2.82 µM | PC15 1 µM | PC26 2.28 µM | SC27B 2 µM

CC(C)(C)NC(=O)[C@@H]1CC[C@@H]2[C@@H]3CC[C@@H]4NC(=O)C=C[C@@]4(C)[C@H]3CC[C@]21C
inactive: all assays above

c1ccc2c(c1)CCC[C@@H]2C1=NCCN1
inactive: all assays above

CC1(C)S[C@@H]2[C@H](NC(=O)[C@@H](N)c3ccccc3)C(=O)N2[C@H]1C(=O)O[C@H]1OC(=O)c2ccccc21
inactive: all assays above

CCC(C)(C)C(=O)O[C@@H]1C[C@H](C)C=C2C=C[C@H](C)[C@@H](CC[C@H]3C[C@@H](O)CC(=O)O3)[C@H]21
not listed: Dd2
inactive: all other assays above

COc1ccccc1OC[C@H](O)CO
inactive: all assays above

COc1ccc2c(c1)N(C[C@@H](C)CN(C)C)c1ccccc1S2
not listed: PC26
inactive: all other assays above
